Results on 14 molecules are retold here after PubChem BioAssay (EPA / NIEHS).

The structures appear in SMILES notation. Inconclusive results are not listed. A structure can be active in one record and inactive in another. Calls of active or inactive are those of the source. How the source made its calls, unless noted: active means hit-call score of the fitted dose curve at least 0.9, where 1 is the maximum; inconclusive means response in the unintended direction; inactive means score below 0.9.

One may read the AC50 as the midpoint of the concentration-response curve, whichever way the signal moves.

Assay [1] can be described thus: IUF_NPC4_neurite_length_120hr: Leibniz Research Institute for Environmental Medicine (IUF) 120-hour Neuronal Morphology Assay for Neurite Length (NPC4) (AID 2284302; active means hit-call score of the fitted dose curve at least 0.9, where 1 is the maximum; inactive means score below 0.9). The method, boiled down:
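Human fetal neural progenitor spheres (0.3 mm) plated on poly-D-lysine/laminin in N2 differentiation medium, exposed from day 0 for 120 h with half-medium refresh at day 3, 37C. Mean neurite length (um) of TUBB3-positive neurons from skeletonized immunostaining images; DMSO ≤0.1%.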

The nature of assay [2]: IUF_NPC4_neurite_area_120hr: Leibniz Research Institute for Environmental Medicine (IUF) 120-hour Neuronal Morphology Assay for Neurite Area (NPC4) (AID 2284305). The procedure:
IUF_NPC2-5 is a cell-based, multiplexed assay that uses hNPC, a human primary neural progenitor cells, with measurements taken at 72 or 120 hours after chemical dosing in a 96-well plate. Human neural progenitor cells (hNPC) are generated from human fetal brain cortex at gestational week (GW) 16-19. In the neural progenitor cell migration and differentiation assay (NPC2-5), hNPCs grown as spheres are plated on an extracellular matrix and migrate and differentiate out of the sphere core. The processes radial glia migration, neuronal and oligodendrocyte migration as well as neuronal differentiation, neuronal morphology and oligodendrocyte differentiation are studied using automated phase contrast imaging and automated fluorescence imaging in combination with high content image analysis. In parallel, the cell viability is assessed using an alamar blue viability assay and the cytotoxicity using a lactate dehydrogenase dependent membrane integrity assay.IUF_NPC4_neurite_area_120hr is one of 12 assay components measured from the IUF_NPC2-5 assay. The neurite area at 120 hr is the mean area in pixel (without nuclei) of all neurons (see IUF_NPC3_neuronal_differentiation_120hr) that are identified by the skeletonization algorithm in Omnisphero.Data from the IUF_NPC4_neurite_area_120hr component was analyzed at the endpoint IUF_NPC4_neurite_area_120hr in the positive analysis fitting direction relative to DMSO as the negative control and baseline of activity. Using a type of differentiation reporter, loss-of-signal activity can be used to understand developmental effects.
Culture protocol: After the cell expansion period the cells are cultured for up to four weeks in which they are passaged every week as described in 3.6. Between one to three days after passaging spheres at a size of 0.3 mm are picked for the test method. For the assessment of neural progenitor cell migration and differentiation, the spheres are plated on poly-D-lysine/laminin coated 96-well flat bottom plates in differentiation medium (N2) to initiate migration and differentiation. Thereby one 0.3 mm big sphere is plated in the middle of a well. The differentiation medium consists of DMEM and Ham's F12 at a ratio of 3 to 1 supplemented with 1% N2 and 1% penicillin and streptomycin. Within 5 days NPCs radially migrate out of the sphere core and differentiate into radial glia cells (nestin positive), neurons (TUBB3 positive), oligodendrocytes (O4 positive) and astrocytes (GFAP positive). Cultivation during the test method is performed at 37C and 5% CO2 at a ph of 7.2-7.6.Exposure: 0.3 mm big hNPC are plated in the already prepared test conditions. Exposure starts at day 0 of differentiation and is continued over five days of differentiation until the experiment is terminated. Cells are fed with fresh medium at day 3 of differentiation. Therefore, half of the test condition solution (e.g. solvent control or compound dilution) is replaced by freshly prepared test condition solution.Test Method: Migration distance and cytotoxicity is determined after 72 hours based on brightfield images of each well. The assay is terminated by the assessment of cell viability and cytotoxicity as well as cell fixation after 120 h. Immunocytochemistry is performed for Hoechst positive nuclei, TUBB3 positive neurons and O4 positive oligodendrocytes. On the ICC images, migration after 120 hours, neuronal and oligodendrocyte number, neuronal morphology and neuron/oligodendrocyte specific migration is assessed. immunocytochemical staining (ICC) generates an image for each sphere. The plates are scanned using an automated high content imaging device and all nuclei and their positions are determined automatically based on their intensity and size. Images are imported to the Omnisphero software to run the image analysis that measures the following endpoints. The method is set up for 8 test conditions including 7 compound concentrations and one SC. […]

Assay [3] is described as follows: IUF_NPC2-5_cytotoxicity_72hr: Cytotoxicity Assessment at 72 hours in the Leibniz Research Institute for Environmental Medicine (IUF) Neural Progenitor Cell Migration and Differentiation Assay for Cytotoxicity (NPC2-5) (AID 2284306).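 Further: LDH release into supernatant measured by resorufin fluorescence marking membrane damage.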 The method in brief:
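Human fetal primary neural progenitor spheres (0.3 mm) plated on poly-D-lysine/laminin in N2 differentiation medium, exposed from day 0 at 37C. LDH-dependent resazurin-to-resorufin fluorescence in supernatant at 72 h; 7 concentrations, DMSO at most 0.1%.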

The nature of assay [4]: IUF_NPC2-5_cell_number_120hr: Cell Number Assessment at 120 hours in the Leibniz Research Institute for Environmental Medicine (IUF) Neural Progenitor Cell Migration and Differentiation Assay (NPC2-5) (AID 2284308; active means hit-call score of the fitted dose curve at least 0.9, where 1 is the maximum; inactive means score below 0.9;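 further: count of Hoechst-stained nuclei in migration zone around plated human neural progenitor spheres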). The method in brief: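 Primary human fetal neural progenitor spheres (GW 16-19, 0.3 mm) plated on poly-D-lysine/laminin in N2 differentiation medium, exposed from day 0 for 120 h with half-medium refresh at day 3; Hoechst-positive nuclei counted in migration area versus DMSO control.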

A short description of assay [5]: VALA_TUBHUV_Agonist_CellCount: Viability Assessment in the VALA Sciences human Umbilical Vein Endothelial Tubule Formation (TUBHUV) Agonism Assay (AID 2284309). The method in brief:
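HUVEC co-cultured 1:3 with HDF for 3 days in 10 ng/ml VEGF, then compounds added in VEGF medium for a further 3 days (72 h). Nuclear-stain/CD31 imaging cell count. Positive-direction fit versus 0.1% DMSO vehicle.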

Assay [6] is described as follows: VALA_TUBIPS_Agonist_TubuleLength: VALA Sciences human iPS-derived Endothelial Tubule Formation (TUBIPS) Agonism Assay (AID 2284311). The method in brief: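 Human iPS-derived endothelial cells were exposed to compound for 72 h. Tubule formation was imaged by high-content fluorescence and scored as gain of signal relative to DMSO vehicle (agonist mode).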
Assay [7] can be described thus: IUF_NPC5_oligodendrocyte_differentiation_120hr: Leibniz Research Institute for Environmental Medicine (IUF) 120-hour Oligodendrocyte Differentiation Assay (NPC5) (AID 2284304).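 Further: share of O4-positive cells among Hoechst nuclei found by CNN image analysis.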 The method in brief: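 Primary human fetal (GW 16-19) neural progenitor spheres (0.3 mm) plated on poly-D-lysine/laminin in N2 differentiation medium, exposed from day 0 for 120 h with half-medium refresh at day 3; O4-positive cells as percent of Hoechst nuclei, CNN-identified, versus DMSO.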

Assay [8] in a line: IUF_NPC2-5_cytotoxicity_120hr: Cytotoxicity Assessment at 120 hours in the Leibniz Research Institute for Environmental Medicine (IUF) Neural Progenitor Cell Migration and Differentiation Assay (NPC2-5) (AID 2284307).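 On AC50: LDH released into supernatant as membrane damage marker via resorufin fluorescence.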 The method in brief: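 Human fetal neural progenitor spheres (0.3 mm, GW 16-19 cortex) were plated on poly-D-lysine/laminin in N2 differentiation medium and exposed for 120 h, with half-medium refresh at day 3. LDH release into supernatant was read by resorufin fluorescence.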

A short description of assay [9]: VALA_TUBHUV_Antagonist_CellCount: Viability Assessment in the VALA Sciences human Umbilical Vein Endothelial Tubule Formation (TUBHUV) Antagonism Assay (AID 2284310). The method, boiled down: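 HUVEC co-cultured with HDF (1:3) 3 days in 10 ng/ml VEGF, then 3 days with compounds in VEGF medium. Fixed, nuclear stain and CD31 immunofluorescence, imaged; cell counts fitted versus 0.1% DMSO, loss of signal read as lower viability.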

Read-out in the next assay: CD69, CD69 (gene 969)
As to the kind of experiment: BSK_LPS_CD69: BioMAP Diversity Plus: LPS Assay for CD69 Biomarker Activity (AID 2284303; active means hit-call score of the fitted dose curve at least 0.9, where 1 is the maximum; inactive means score below 0.9). To be noted: primary human HUVEC with PBMC. The method in brief: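 Human umbilical vein endothelial cells co-cultured with PBMC under LPS stimulation, chemical exposure 24 h; cell-surface CD69 measured by ELISA and fitted in the positive direction versus DMSO.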

As for `COC(=O)Nc1nc2ccccc2[nH]1`, the results for the AC50 in assay [1] and in [4] were 8960 nM (active) and 7820 nM (active), respectively. The molecule was called inactive in [2] and in assay [3].
Take `Clc1ccc(Cl)c(Cl)c1`: the call in assay [5] and in [6] was inactive.
For the molecule `CC(C)(C)C(O)(CCc1ccc(Cl)cc1)Cn1cncn1` (stereo not given), the molecule was classed as inactive in [1], in [7], in assay [2], in assay [3], in assay [8] and in assay [4].
With `Oc1ccc2ccc3cccc4ccc1c2c34`, the call in assay [5] and in assay [9] was inactive.
On to `[O-][Cl+]O`, for which the molecule was called inactive in assay [1], in assay [2], in assay [3], in [8] and in assay [4].
For the molecule `O=P(OCCCl)(OCCCl)OCCCl`, the outcome in [1], in assay [2], in assay [3], in [8], in [4] and in assay [5] was inactive. The molecule was called inactive in assay [6]. In addition, the AC50 in assay [9] was 88300 nM (active).
Consider `COP(=S)(OC)SCN1C(=O)c2ccccc2C1=O`, for which the call in [1], in assay [7], in assay [2], in assay [3], in assay [8] and in assay [4] was inactive.
In the case of `CCC[CH2][Sn]([Cl])([CH2]CCC)[CH2]CCC`, the AC50 was 303 nM (active) in [1]; 120 nM (active) in assay [7]; 312 nM (active) in assay [2]; 310 nM (active) in assay [3]; 455 nM (active) in assay [8]; 310 nM (active) in assay [4].
With `CO[C@@H]1[C@H](OC(=O)NC(=O)CCl)CC[C@]2(CO2)[C@H]1[C@@]1(C)O[C@@H]1CC=C(C)C`, the molecule was called inactive in [5] and in assay [9].
`OCCOCCO`: the call in [1], in [7], in assay [3], in assay [8] and in assay [4] was inactive.
With `CC(C)COC(=O)c1ccccc1C(=O)OCC(C)C`, the outcome in [1], in assay [7], in assay [2], in assay [3], in assay [8] and in assay [4] was inactive.
For the molecule `CNC(=O)Oc1cccc2c1OC(C)(C)C2`, the molecule was called inactive in assay [1], in assay [7], in assay [2], in assay [3], in [8] and in assay [4].
As to `CCNS(=O)(=O)C(F)(F)C(F)(F)C(F)(F)C(F)(F)C(F)(F)C(F)(F)C(F)(F)C(F)(F)F`, in the assay with CD69, CD69 (gene 969), the AC50 was 15400 nM (active) and the result was inactive.
As for `CCCCOC(=O)c1ccccc1C(=O)OCc1ccccc1`, the result in [1], in assay [2], in assay [3], in assay [8] and in assay [4] was inactive.
